Our source for the Potency values is PubChem BioAssay (NCATS).

Records with an inconclusive call do not appear. Entries that show only a call come without a potency. Activity calls are given as the source filed them. Calls come from the whole dose curve; as a rule, active = well fitted cell-killing curve with a large enough effect; inconclusive = small, poorly fitted or top-dose-only effect; inactive = flat fitted curve, though single readings scatter.
Potency is the fitted concentration of half-maximal effect.

A short description of this assay: Quantitative highthroughput screen to assess conditional lethalithy of P12 Ichikawa cells grown in Human Plasma-Like Medium with dialyzed fetal bovine serum (HPLM+ds) (AID 1963879). Note: nearly all actives have a fitted effect of over 35% in size. Particulars: ATP luminescence, 48 h; Potency: viability; series mostly up to 45.8 µM. An excerpt: Assay Provider: Jason Cantor Ph.D.
Department of Biochemistry
University of Wisconsin-Madison, Madison, WI, USA
Chemical screening studies have identified drug sensitivities across hundreds of cancer cell lines but most putative therapeutics fail to translate. Discovery and development of drug candidates in models that more accurately reflect nutrient levels in human blood is a major challenge. Here we performed high-throughput screens in conventional versus Human Plasma-Like Medium (HPLM) to identify compounds that were "missed" when screening using the artificial culture condition. Sets of conditional anticancer compounds spanned phases of clinical development and included non-oncology drugs were assessed. […] We also traced conditional phenotypes for several chemotherapeutics to availability of HPLM-specific metabolites and confirmed others for compounds whose reported targets are encoded by nonessential genes. Our findings establish generalizable strategies for exploiting conditional lethality in HPLM to reveal therapeutic candidates and mechanisms of action in cancer cells.
Described herein are the results of each viability screens against three cell lines: NOMO1 (an acute myeloid leukemia cell line); P12-Ichikawa (a T-cell acute lymphoblastic leukemia); and SEM (a B-cell ALL). Each assay was screened using 3 different cell culture media: homemade human plasma-Like medium with 10% dialyzed fetal bovine serum (HPLM+ds); RPMI1640 with 10% untreated FBS and 5mM glucose (RPMI+s); and RPMI1640 with 10% dialyzed fetal bovine serum and 5 mM glucose (RPMI+ds).
PROTOCOL TABLE (as described by Inglese J, Shamu CE and Guy RK. 2007)
SEQUENCE No. (e.g., 1, 2, 3, etc.); […] (e.g., Cells, Incubation, Reagent, etc.); VALUE and DESCRIPTION.
1; Cells; 5 uL; white, solid bottom 1536-well Greiner assay plate.
2; Compounds; 23 nL; Kalypsis pin tool (Wako USA) equipped with a 1536-well pin head to transfer to the assay plates.
3; Incubation; 48 hours; 37C incubation.
4; Reagent; 3 uL; CellTiter Glo (Promega).
5; Incubation; 5 min, room temperature
6; Detection; Luminescence, Viewlux PerkinElmer.
NOTES (numbers refer to Sequence numbers above)
1. Briefly, 5 ul of cell reagent was dispensed using a Multidrop Combi Dispenser. The NOMO1 and SEM cells were plated at 500 cells/well and the P12-Ichikawa line at 1000 cells/well.
2. After seeding the cells, 23 nL of MIPE 4.1 library compounds (in DMSO) were added to each plate using a Kalypsys 1536 Pintool dispenser. Bortezomib at final concentration of […] and DMSO were added to each plate as positive and negative controls respectively. For each screen, MIPE 4.1 compounds were added over an eleven-point concentration range […] in 3-fold dilutions.
3. Each plate was covered with a stainless steel gasketed lid to prevent evaporation and incubated for 48 hour at 37C, 95% relative humidity, and 5% CO2.
4-5. Three microliter CellTilter-GloTM luminescent substrate mix (Promega) reagent was added to the assay plate and incubated at room temperature for 5 min.
6. The luminescence signal was measured using a ViewLux (PerkinElmer) multiplate reader with a 2 second exposure time per plate. Data for each compound were normalized as percent viability such that measurements for DMSO and the empty well controls in each plate were defined as 100% and 0%, respectively.
Regarding `Nc1nc(Cl)nc2c1ncn2[C@H]1C[C@H](O)[C@@H](CO)O1`, the Potency was 209 nM (active). As to `Cc1cc(-c2ccc(CC(=O)Nc3ccc(-c4cccnc4)cc3)cc2)ccn1`, the Potency was 6620 nM (active). Consider `CC(C)c1ccccc1Cc1cc(C(=O)Nc2ccc(S(=O)(=O)c3ccccc3C(C)(C)C)cc2)c(O)c(O)c1O`, for which the Potency result is “inactive”. Take `COc1ccc(-c2nc(N3CCOCC3)c3sc(CN(C)c4ncc(C(=O)NO)cn4)cc3n2)cn1`: the Potency was 20.9 nM (active).

For `CN(C)C(=N)N=C(N)N`, the Potency is 26400 nM (active). Consider `C[C@]1(CO)CN(c2cc(C(=O)Nc3ccc4c(c3)-c3c(c(C(N)=O)nn3-c3ccc(F)cc3)CC4)c(Cl)cn2)C[C@@]1(C)CO`, for which the Potency is 16600 nM (active). In the case of `CNC[C@@H](O)[C@@H](O)[C@H](O)[C@H](O)CO`, the Potency result is “inactive”.

Take `COc1cccc2c1C(=O)c1c(O)c3c(c(O)c1C2=O)C[C@@](O)(C(C)=O)C[C@H]3O[C@H]1C[C@H](N)[C@H](O)[C@H](C)O1`: the Potency was 264 nM (active). Turning to `O=C(O)c1cc(=O)[nH]c(=O)[nH]1`, the Potency entry was “inactive”.

Turning to `COc1cc(OC)c(C(=O)CCCN2CCCC2)c(OC)c1`, the Potency entry was “inactive”. Take `Cc1cnc(-c2cc(N3CCN(C(=O)CCS(C)(=O)=O)CC3)ncc2Cl)c(C)c1`: the Potency result was “inactive”. In the case of `O=C(NCCO[N+](=O)[O-])c1cccnc1`, the Potency entry was “inactive”. The same measure for `Cc1cc(C(=O)N2CCN(c3cccc(Cl)c3)CC2)n(-c2ccccc2)n1`: 1480 nM (active); for `O=C1NCCc2[nH]c(-c3ccncc3)cc21`: 16600 nM (active). Regarding `CCCCCCCCCCCC1=C(O)C(=O)C=C(O)C1=O`, the Potency is 2090 nM (active).

On to `COc1ccc(C=Cc2cc(OC)c(OC)c(OC)c2)cc1NC(=O)[C@H](N)CO`, for which the Potency is 29.6 nM (active).

Take `CC#CCn1c(N2CCC[C@@H](N)C2)nc2c1c(=O)n(Cc1nc(C)c3ccccc3n1)c(=O)n2C`: the Potency entry is “inactive”. With `COc1cc(CNC(=O)CCCCC=CC(C)C)ccc1O`, the Potency was 332 nM (active). The same measure for `COc1ccc(C=Cc2cc(OC)c(OC)c(OC)c2)cc1O`: “inactive”; for `Cc1ccc(C(=O)Nc2cccc(C(F)(F)F)c2)cc1Nc1nc(-c2cccnc2)nc2c1cnn2C`: “inactive”. With `OC[C@@H](O)[C@@H](O)[C@H](O)[C@@H](O)CO` the entry was “inactive”; with `CCOC(=O)[C@H]1O[C@H]1C(=O)N[C@@H](CC(C)C)C(=O)NCCC(C)C`, “inactive”. As to `CNC(=O)c1ccc(Nc2ncc(C(F)(F)F)c(NCc3nccnc3N(C)S(C)(=O)=O)n2)cc1`, the Potency result is “inactive”. The same measure for `C[C@]12CCC3c4ccc(O)cc4CCC3C1CCC2=O` (stereo not given in full): “inactive”; for `NC(=O)c1ccc(N(C(N)=O)c2c(F)cccc2F)nc1-c1ccc(F)cc1F`: “inactive”. Consider `O=C1Cc2cc(CCN3CCN(c4nsc5ccccc45)CC3)c(Cl)cc2N1`, for which the Potency result is “inactive”. With `N#Cc1c(N(CC(=O)O)CC(=O)O)sc(C(=O)O)c1CC(=O)O`, the Potency is 16600 nM (active).

Regarding `CC[C@]1(O)C[C@H]2CN(CCc3c([nH]c4ccccc34)[C@@](C(=O)OC)(c3cc4c(cc3OC)N(C=O)[C@H]3[C@@](O)(C(=O)OC)[C@H](OC(C)=O)[C@]5(CC)C=CCN6CC[C@]43[C@@H]65)C2)C1`, the Potency is 26.4 nM (active).

As for `COC(=O)C1=C(C)NC(C)=C(C(=O)OCCCN2CCC(c3ccccc3)(c3ccccc3)CC2)C1c1cccc([N+](=O)[O-])c1` (stereo not given), the Potency entry was “inactive”. With `Cn1cnc(-c2cc3nccc(Oc4ccc(NC(=S)NC(=O)Cc5ccccc5)cc4F)c3s2)c1` the figure was 23500 nM (active); with `CC1(C)O[C@H]2C[C@@H]3[C@H]4CCC5=CC(=O)C=C[C@]5(C)[C@@]4(F)[C@@H](O)C[C@]3(C)[C@]2(C(=O)CO)O1`, 1480 nM (active).

In the case of `CN[C@@H](C)C(=O)N[C@H]1CCCC[C@H]2CC[C@@H](C(=O)N[C@@H](c3ccccc3)c3cn(CCCCc4ccc(CCCCn5cc([C@@H](NC(=O)[C@@H]6CC[C@@H]7CCCC[C@H](NC(=O)[C@H](C)NC)C(=O)N76)c6ccccc6)nn5)cc4)nn3)N2C1=O`, the Potency entry is “inactive”. The same measure for `CCC(CC)[C@H](NC(C)=O)[C@@H]1[C@H](O)[C@@H](C(=O)O)C[C@@H]1N=C(N)N`: “inactive”; for `Cc1cn2cc(C(=O)N(C)CCO)cc(N[C@@H]3CCOc4cccc(C)c43)c2n1`: “inactive”; for `Nc1ccn(C[C@@H](CO)OCP(=O)(O)O)c(=O)n1`: “inactive”. On to `Cc1cc(-c2ncc(CC(=O)Nc3ccc(-c4cnccn4)cn3)cc2C)ccn1`, for which the Potency result was “inactive”. Consider `C[C@@H]1CC[C@@]2(OC1)OC1CC3C4CC=C5CC(O)CCC5(C)C4CCC3(C)C1[C@@H]2C` (stereo not given in full), for which the Potency is 11800 nM (active). Regarding `CO[C@H]1C[C@@H]2CC[C@@H](C)[C@@](O)(O2)C(=O)C(=O)N2CCCC[C@@H]2C(=O)O[C@H]([C@H](C)C[C@@H]2CC[C@H](OC(=O)C(C)(CO)CO)[C@H](OC)C2)CC(=O)[C@H](C)C=C(C)[C@@H](O)[C@@H](OC)C(=O)[C@H](C)C[C@H](C)C=CC=CC=C1C`, the Potency is 6620 nM (active). For `CC(=O)NC(C)c1ccc(Oc2ccc(OC(C)C)cc2)cc1` (stereo not given), the Potency result is “inactive”.

Turning to `COc1nccc(-c2c(-c3ccc(F)cc3)ncn2C2CCC(O)CC2)n1` (stereo not given), the Potency result is “inactive”.
